This is a sample that favours compounds with a hit; in the whole collection about 0.38% have one here.
HRas wt GTP bind: modulators of GTP binding to HRas wildtype, primary screen, biochemical, bead-based flow cytometry, multiplex | 0.14% of 190,000 active | GTP binding activity, % at 10 µM | GTPase HRas (Homo sapiens), P01112 | GST-Ras wt beads, Bodipy-FL-GTP binding; actives lie on both sides;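 active = GTP binding activity at least 20% away from the 100% baseline, either lowered as inhibitor or raised as activator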
Target sequence (P01112 whole entry, looked up): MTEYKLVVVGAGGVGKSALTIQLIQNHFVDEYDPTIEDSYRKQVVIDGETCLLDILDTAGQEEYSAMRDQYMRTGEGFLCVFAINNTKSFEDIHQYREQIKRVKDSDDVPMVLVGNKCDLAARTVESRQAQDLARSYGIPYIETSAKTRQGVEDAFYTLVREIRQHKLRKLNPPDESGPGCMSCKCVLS
Rac1 act GTP bind: GTP binding modulators of activated mutant Rac1, primary screen, biochemical, bead-based flow cytometry, multiplex, fluorescent GTP. percent activity (GTP binding), % at 10 µM. 0.11% of 190,000 active. Ras-related C3 botulinum toxin substrate 1 (Homo sapiens), P63000. GST-Rac1 activated beads; actives lie on both sides; 100% means binding = to untreated wells;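 active = GTP binding at least 20 percentage points away from the 100% baseline, in either direction, so actives lie on both sides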
Rab2 wt GTP: modulators of GTP binding to Rab2A wildtype, primary screen, biochemical, dog, bead-based flow cytometry, multiplex; GTP binding activity, % at 10 µM; 0.19% of 190,000 active; GST-Rab2 wt beads, Bodipy-GTP binding; Ras-related protein Rab-2A (Canis lupus familiaris), P61105; AID 760, 2007;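 active = GTP binding activity at least 20 points away from 100%, either lowered or raised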
Rac1 wt modul: wildtype Rac1 GTP binding modulators, primary screen, biochemical, GST-Rac1 beads, flow cytometry, multiplex; 0.27% of 190,000 active; GTP binding activity (% of control), % at 10 µM; fluorescent GTP binding; actives lie on both sides; 0 = cold GTP competed, 100 = untreated; Ras-related C3 botulinum toxin substrate 1 (Homo sapiens), P63000;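 active = GTP binding activity at least 20 points away from the 100% control level, either lower or higher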
Rab7 wt GTP bind: modulators of GTP binding to Rab7, primary screen, biochemical, wildtype, multiplex bead flow cytometry. GST-Rab7 beads, fluorescent GTP binding; actives lie on both sides; untreated = 100%, excess cold GTP = 0%. 0.055% of 190,000 active. GTP binding activity (percent of control), % at 10 µM;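 active = fluorescent GTP binding to Rab7 beads changed by at least 20 points from the 100% baseline, either direction, mostly lower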;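 also: median green fluorescence of bound Bodipy-FL-GTP per Rab7 bead population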
Cdc42 wt: modulators of GTP binding to wildtype Cdc42, primary screen, biochemical, multiplex bead flow cytometry, Bodipy-GTP; Cell division control protein 42 homolog (Homo sapiens), P60953; GST-Cdc42 beads; actives lie on both sides; percent activity (GTP binding), % at 10 µM; 0.2% of 190,000 active; AID 761, 2007;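 active = percent activity GTP binding at least 20 points away from the 100% baseline, either down as inhibitor or up as activator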;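 also: median bead fluorescence of bound Bodipy-FL-GTP at 100 nM; below 100% means less GTP binding so inhibitor and above means activator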
Target sequence (P60953 whole entry, looked up): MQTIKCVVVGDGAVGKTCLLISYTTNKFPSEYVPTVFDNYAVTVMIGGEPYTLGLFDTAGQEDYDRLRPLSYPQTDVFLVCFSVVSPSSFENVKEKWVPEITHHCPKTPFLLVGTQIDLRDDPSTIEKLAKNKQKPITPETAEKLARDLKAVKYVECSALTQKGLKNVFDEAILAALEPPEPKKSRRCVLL
Of the large screens only hits and unclear results are named; the others gave an inactive call; [ ] = another dose, or the depositor's remark.

CCn1c2ccccc2c2nc3ccccc3nc21	none
COc1cc(-c2cc(=O)c3ccccc3o2)ccc1O	none
CCN1C(=O)/C(=C/C=C2/Sc3ccc4ccccc4c3N2CCO)SC1=S	HRas wt GTP bind 78.0, Rac1 wt modul 75.0, Cdc42 wt 78.0
OC1(c2ccccc2F)CCN(Cc2nnnn2Cc2ccc(F)cc2)CC1	none
COc1cc([C@H]2[C@@H]3CCCC[C@]3(O)CCN2CC(=O)Nc2ccc(C)cc2)ccc1O	none
C=CCNC(=O)c1cc2c(=O)n3cc(C)ccc3nc2nc1NCC1CCCO1 (stereo not drawn)	HRas wt GTP bind 69.0, Rab2 wt GTP 78.0, Rab7 wt GTP bind 65.0
COc1ccc(-c2ccc(S(=O)(=O)NCC3CCCO3)cc2)cc1 (stereo not drawn)	none
COc1ccc(-c2nnc(S/C(=C/c3ccc(Cl)cc3)C(=O)O)o2)cc1	Rac1 act GTP bind 73.0, Rab2 wt GTP 75.0, Cdc42 wt 74.0
CC(C)Sc1nc(-c2ccccc2)cc(=O)[nH]1	Rac1 wt modul 128[activator]
O=S1(=O)N=C(N(CCO)/N=C/c2ccccc2)c2ccccc21	HRas wt GTP bind 72, Rab2 wt GTP 70, Rac1 wt modul 70, Cdc42 wt 71
Cc1nc2ccccn2c1-c1csc(Nc2cccc(O)c2)n1	Rac1 wt modul 75.0
CCCC1=NN(C(=O)Cc2ccc([N+](=O)[O-])cc2)C(O)(C(F)(F)F)C1 (stereo not drawn)	none
Cc1cc(C)n2nc(SCCOc3ccccc3)nc2n1	Rac1 wt modul 78.0
O=C(CN1CCCCC1)N1CCCc2ccccc21	none
CCOC(=O)c1c(NC(=O)/C=C/c2ccc3c(c2)OCO3)sc(C)c1C	none
O=C(COC(=O)C12CC3CC(CC(C3)C1)C2)Nc1nc2c(F)c(F)c(F)cc2s1	Cdc42 wt 74
Cc1ccc(C(C(=O)Nc2ccc3c(c2)OCO3)N(C)C(=O)/C=C\c2ccc3c(c2)OCO3)cc1 (stereo not drawn)	none
COc1ccc(-c2nnc(CSc3nc4ccccc4c(=O)n3C)o2)cc1OC	Rac1 wt modul 120.0[activator]
CC1=NN(c2ccc(Cl)c(C(=O)O)c2)C(=O)/C1=C\c1ccc(-c2ccc(C(=O)O)cc2)o1	none
COc1cc(/C=N/NC(=O)CN(Cc2ccccc2)S(=O)(=O)c2ccc3c(c2)OCCO3)ccc1O	Rab2 wt GTP 78.0, Rac1 wt modul 78.0
O=C(COC(=O)Cc1ccc(Cl)cc1Cl)NCCC1=CCCCC1	none
Cn1c(O)c(N=NC(=O)c2ccccc2O)c2ccccc21	none
COc1cc(/C=N/NC(=O)C(Cc2c[nH]c3ccccc23)NC(=O)OCc2ccccc2)cc([N+](=O)[O-])c1O (stereo not drawn)	Rab2 wt GTP 77, Rac1 wt modul 78
O=C(CCS(=O)NCc1ccccc1)NCc1ccccc1 (stereo not drawn)	none
CCOC(=O)c1c(NC(=O)/C=C/c2ccc3c(c2)OCO3)sc(C)c1CC	Rac1 act GTP bind 77.0
O=C(O)c1ccccc1COc1ccccc1Cl	none
CC(=O)Nc1ccnc(-c2cccnc2)n1	none
COc1cc(/C=C/C(=O)OCC(=O)NCCN2C(=O)CSC2=O)ccc1OC(F)F	none
COc1cccc(NC(=O)NCCCN2CCN(c3ccc(F)cc3)CC2)c1	Rab7 wt GTP bind 76
COc1ccc([N+](=O)[O-])cc1NC(=O)Cc1ccc(Cl)cc1	none
CC1(C)Cc2c(sc(NC(=O)c3ccc(Br)o3)c2C#N)CO1	Rac1 wt modul 167[activator], Cdc42 wt 148[activator]
CN1C(=O)c2ccccc2N(C)C1c1ccc2c(c1)OCO2 (stereo not drawn)	none
Cc1ccc(C)c(OCCn2cc(C(=O)O)c3ccccc32)c1	HRas wt GTP bind 129[activator], Rac1 act GTP bind 136[activator], Rab2 wt GTP 138[activator], Rac1 wt modul 170[activator], Rab7 wt GTP bind 136[activator], Cdc42 wt 140[activator]
